# Laboratory results as given in PubChem BioAssay (NCATS).
# Results filed as inconclusive are left out. Unmarked numbers belong to inactive results. Activity calls are given as the source filed them. Calls come from the whole dose curve; as a rule, active = well fitted inhibition curve with a large enough effect; inconclusive = small, poorly fitted or top-dose-only effect; inactive = flat fitted curve, though single readings scatter.
# Legend:
# CRL-7250 = normal cell line; assay: Cytotoxic Profiling of Annotated Libraries Using Quantitative High-Throughput Screening (AID 1296008); details: Five cell lines viability, CellTiter-Glo ATP luminescence, 48-72 h; max response: active compounds read low; note: potency is the fitted concentration of half-maximal effect; for max response: % is set by controls: 0 for no effect and ±100 for the full control effect
# Procedure, shortened: (§1)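 Cytotoxicity was measured as CellTiter-Glo ATP luminescence, read after 10 min at room temperature. Compound treatment of the cells lasted 48 or 72 hr at 37 degrees Celsius in a qHTS format.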
# HaCat [1] = assay: as above; details: Five cell lines viability, CellTiter-Glo ATP luminescence, 48-72 h; max response: active compounds read low
# Procedure, shortened: as §1
# KB-3-1 = assay: as above; details: Five cell lines viability, CellTiter-Glo ATP luminescence, 48-72 h; max response: active compounds read low
# Procedure, shortened: as §1
# NIH3T3 = assay: as above; details: Five cell lines viability, CellTiter-Glo ATP luminescence, 48-72 h; max response: active compounds read low
# Procedure, shortened: as §1
# HACAT [2] = assay: qHTS assay to identify novel small-molecules to repurpose for Merkel cell carcinoma treatment (AID 1296009); details: MCC and control cell lines, CellTiter-Glo viability, 72 h; at 44.8 µM (top of the series) unless noted
# Procedure, shortened: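 Cell viability, measured as CellTiter-Glo luminescence, was normalized between DMSO and no-cell wells. The cells had been exposed to 8- or 11-point compound dilutions for 72 hr at 37 degree celsius.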
# Note: nearly all actives have a fitted effect of over 60% in size.
smiles,measurement,setting,value
CC(O)(C(=O)C1CC1(CO)COC1OC(CO)C(O)C(O)C1O)C1C(O)CC2C3CC=C4CC(O)CC(O)C4(C)C3C(O)CC21C (stereo not drawn),Potency,CRL-7250,432 nM (active)
same,Potency,HaCat [1],1720 nM (active)
same,Potency,KB-3-1,769 nM (active)
same,max response,NIH3T3,0.504%
COc1ccccc1N1CCN(CC(C(=O)NC(C)(C)C)c2ccccc2)CC1 (stereo not drawn),outcome,CRL-7250,inactive
same,max response,HaCat [1],-3.82%
same,max response,KB-3-1,7.33%
same,outcome,NIH3T3,inactive
C[C@@]12C(=O)N(c3ccc(C(=O)Nc4cccc5cccnc45)cc3)C(=O)[C@@H]1[C@@H]1C=C[C@H]2C1,max response,CRL-7250,-9.69%
same,max response,HaCat [1],-0.616%
same,max response,KB-3-1,-11.1%
same,outcome,NIH3T3,inactive
CC(=O)[C@H]1CC[C@H]2[C@@H]3CC=C4C[C@@H](OS(=O)(=O)O)CC[C@]4(C)[C@H]3CC[C@]12C,outcome,CRL-7250,inactive
same,max response,HaCat [1],1.57%
same,max response,KB-3-1,2.57%
same,max response,NIH3T3,-4.15%
O=C(Nc1ccc(N2C(=O)[C@@H]3[C@H](C2=O)[C@@H]2C=C[C@H]3C2)c(Cl)c1)c1ccccn1,max response,CRL-7250,-25.2%
same,max response,HaCat [1],-18.9%
same,max response,KB-3-1,-24.5%
same,max response,NIH3T3,-23.8%
Cc1[nH]c2ccccc2c1CCNCc1ccc(/C=C/C(=O)NO)cc1,Potency,CRL-7250,517 nM (active)
same,Potency,HaCat [1],184 nM (active)
same,Potency,KB-3-1,82 nM (active)
same,Potency,NIH3T3,366 nM (active)
Cc1c(C2=CCN(C(=O)N(C)C(C)C)CC2)nnn1-c1cccnc1F,max response,CRL-7250,-2.94%
same,max response,HaCat [1],3%
same,max response,KB-3-1,7.23%
same,max response,NIH3T3,-3.1%
C[C@@H]1CC[C@@]23CC[C@]4(C)[C@@](C=CC5[C@@]6(C)CC[C@H](O)C(C)(C)C6CC[C@]54C)(OC2=O)C3[C@H]1C (stereo partly drawn),outcome,CRL-7250,inactive
same,max response,HaCat [1],-10.7%
same,max response,KB-3-1,7.23%
same,max response,NIH3T3,0.572%
COCC(c1ccc(C(F)(F)F)cc1)N1CCN(C2(C)CCN(C(=O)c3c(C)ncnc3C)CC2)CC1C (stereo not drawn),max response,CRL-7250,4.87%
same,max response,HaCat [1],-10.9%
same,max response,KB-3-1,8.07%
same,outcome,NIH3T3,inactive
CC(=O)OC/C(=C/C(=O)O)CC[C@@H]1C(C=O)=CC[C@@H]2C(C)(C)CCC[C@@]12C,max response,CRL-7250,4.87%
same,max response,HaCat [1],3.05%
same,max response,KB-3-1,3.67%
same,max response,NIH3T3,3.58%
CCc1c(Cl)c(O)c(Cl)c(O)c1C(=O)O[C@H]1[C@H](O)[C@H](OC)[C@H](OC/C2=C\C=C\C[C@H](O)/C(C)=C\[C@H](CC)[C@@H](O[C@@H]3OC(C)(C)[C@@H](OC(=O)C(C)C)[C@H](O)[C@@H]3O)/C(C)=C/C(C)=C/C[C@@H]([C@@H](C)O)OC2=O)O[C@@H]1C,outcome,CRL-7250,inactive
same,max response,HaCat [1],-22.3%
same,max response,KB-3-1,-8.77%
same,outcome,NIH3T3,inactive
CCC(C)c1ccc(NC(=O)Cn2cnc3c2c(=O)n(C)c(=O)n3C)cc1 (stereo not drawn),max response,CRL-7250,-7.14%
same,max response,HaCat [1],-17.7%
same,max response,KB-3-1,-2.48%
same,max response,NIH3T3,-2.04%
COc1cc2c(c(OC)c1CC=C(C)C)C[C@H](c1ccc(O)c(CC=C(C)C)c1O)CO2,max response,CRL-7250,2.21%
same,max response,HaCat [1],-6.86%
same,max response,KB-3-1,-4.62%
same,max response,NIH3T3,-5.48%
CCCOc1ccc(S(=O)(=O)N2CCN(CCO)CC2)cc1-c1nc2c(CCC)cn(CC)c2c(=O)[nH]1,max response,CRL-7250,-15%
same,outcome,HaCat [1],inactive
same,max response,KB-3-1,7.41%
same,max response,NIH3T3,4.33%
same,outcome,HACAT [2],inactive
O=C(NC1CCC1)c1ccc(C#Cc2cccc(F)c2)nc1,max response,CRL-7250,-2.08%
same,max response,HaCat [1],-7.87%
same,max response,KB-3-1,8.07%
same,max response,NIH3T3,-25.1%
O=C(c1cc(Cc2n[nH]c(=O)c3ccccc23)ccc1F)N1CCCNCC1,max response,CRL-7250,0.306%
same,outcome,HaCat [1],inactive
same,outcome,KB-3-1,inactive
same,max response,NIH3T3,0.0332%
same,outcome,HACAT [2],inactive
CCOc1ccc(CCNC(=O)c2cc3sc(Cl)cc3n2C)cc1OCC,max response,CRL-7250,-5.08%
same,outcome,HaCat [1],inactive
same,max response,KB-3-1,-5.99%
same,outcome,NIH3T3,inactive
same,outcome,HACAT [2],inactive
COc1c(C)cc(NC(=O)c2nn(Cc3ccc(F)cc3)c3c2CN(C(=O)c2ccc[nH]2)C[C@]3(C)C(N)=O)cc1C,max response,CRL-7250,-1.93%
same,max response,HaCat [1],-0.617%
same,outcome,KB-3-1,inactive
same,max response,NIH3T3,-14%
COc1cc2c(cc1OCCCN1CCCC1)N=C(N)C21CCC1,max response,CRL-7250,-5.27%
same,max response,HaCat [1],2.83%
same,max response,KB-3-1,0.253%
same,outcome,NIH3T3,inactive; activator
Cc1ccc(CNc2ncnc3ccc(-c4ccc(CO)o4)cc23)o1,max response,CRL-7250,-10.7%
same,Potency,HaCat [1],16400 nM (active)
same,max response,KB-3-1,8.1%
same,max response,NIH3T3,-6.8%
